Source: PubChem BioAssay AID485346 (Sanford-Burnham Center for Chemical Genomics, 2010)
In all, about 330,000 compounds went through this assay and about 10,000 (3%) were called active. Only a selection was taken, and actives are over-represented in it overall. A number with no mark means an inactive call.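 The calls were made as follows: active = inhibition of at least 50% at 8 µM in the primary screen; inactive = the rest.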

Target: Protein Mdm4 (Homo sapiens) + E3 ubiquitin-protein ligase Mdm2 (Homo sapiens) (UniProt O15151+Q00987)
Assay: inhibitors of human Mdm2-MdmX association, primary screen, cell-based, luminescence, split luciferase, SaOS-2, uHTS (AID 485346)
Conditions: SaOS-2 split-luciferase Mdm2/MdmX complementation, at 8 µM, hits give high values

Protein Mdm4 (Homo sapiens) + E3 ubiquitin-protein ligase Mdm2 (Homo sapiens), sequence (O15151 whole entry, looked up): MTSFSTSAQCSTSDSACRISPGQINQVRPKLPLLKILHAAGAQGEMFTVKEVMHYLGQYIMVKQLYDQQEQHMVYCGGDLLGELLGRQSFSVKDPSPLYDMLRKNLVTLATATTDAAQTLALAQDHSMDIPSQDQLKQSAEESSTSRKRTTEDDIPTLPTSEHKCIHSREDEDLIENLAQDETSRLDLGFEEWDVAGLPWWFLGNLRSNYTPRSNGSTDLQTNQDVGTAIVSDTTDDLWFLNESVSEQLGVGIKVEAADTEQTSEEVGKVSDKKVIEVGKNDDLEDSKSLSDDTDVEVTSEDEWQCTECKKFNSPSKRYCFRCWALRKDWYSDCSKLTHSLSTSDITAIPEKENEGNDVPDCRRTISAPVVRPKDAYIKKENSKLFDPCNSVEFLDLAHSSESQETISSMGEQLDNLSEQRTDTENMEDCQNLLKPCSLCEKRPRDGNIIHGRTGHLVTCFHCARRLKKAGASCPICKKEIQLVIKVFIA
Protein Mdm4 (Homo sapiens) + E3 ubiquitin-protein ligase Mdm2 (Homo sapiens), sequence (Q00987 whole entry, looked up): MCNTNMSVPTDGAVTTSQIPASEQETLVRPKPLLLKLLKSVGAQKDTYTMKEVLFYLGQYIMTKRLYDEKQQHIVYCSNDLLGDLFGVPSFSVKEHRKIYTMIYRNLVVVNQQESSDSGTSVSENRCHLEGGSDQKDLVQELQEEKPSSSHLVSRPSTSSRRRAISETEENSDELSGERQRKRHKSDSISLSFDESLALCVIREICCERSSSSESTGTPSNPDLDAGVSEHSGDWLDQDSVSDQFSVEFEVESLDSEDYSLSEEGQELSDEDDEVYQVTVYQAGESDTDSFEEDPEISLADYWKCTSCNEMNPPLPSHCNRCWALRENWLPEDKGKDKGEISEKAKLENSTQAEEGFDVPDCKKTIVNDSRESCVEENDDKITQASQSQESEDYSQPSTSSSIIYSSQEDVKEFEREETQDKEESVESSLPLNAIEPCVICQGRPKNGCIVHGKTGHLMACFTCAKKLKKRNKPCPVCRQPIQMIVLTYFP

Compound	inhibition
CC(=O)c1ccc(NC(=S)N(Cc2ccccc2)C(C)C2CC2)cc1 (stereo unspecified)	29.9%
O=C(O)CCCn1c(=O)c2cccn2c2ccc(F)cc21	4.87%
COc1cccc(CNC(=O)c2nnn(CC(=O)Nc3cc(Cl)ccc3C)c2N)c1	77.9% (active)
CCOC(=O)N1CCN(Cc2nc3ccc([N+](=O)[O-])cc3c(=O)n2-c2cccc(OC)c2)CC1	16.7%
COc1cccc2sc3cc(NCC[C@@H]4CCCN4C)ccc3c(=O)c12	-8.67%
COc1ccccc1CC(=O)Nc1ccc([N+](=O)[O-])cc1OC	19.7%
CC1CCCCC1NC(=O)/C(C#N)=C/C=C/c1ccccc1[N+](=O)[O-] (stereo unspecified)	99.6% (active)
COc1ccc(-c2cc(-c3ccc(N)cc3)nc(N)c2C#N)cc1OC	32.6%
O=C1CCC/C=C/C[C@@H](CC(=O)N(CCO)Cc2ccccc2)C(=O)NC[C@H](c2ccccc2)O1	-21.8%
Clc1ccc(C[n+]2cc(-c3ccc(Cl)cc3)n3c2CCC3)cc1	31.8%
Cc1cccc(CNS(=O)(=O)c2ccc(-c3cnc(C4CC4)o3)cc2)c1	35.8%
COc1ccccc1NC(=O)c1c(Br)cnn1C	-30.1%
CC(=O)Nc1ccc(CN2CCN(Cc3ccc(F)c(F)c3)C(CCO)C2)cc1 (stereo unspecified)	-4.68%
Cc1ccc2c(N)c(C(=O)c3ccccc3)sc2n1	20.5%
CCCCN(C(=O)C1=NN(c2cc(C)ccc2C)C(=O)CC1)c1c(N)n(CCC)c(=O)[nH]c1=O	4.43%
O=C(CCc1ccccc1Cl)Nc1ccc(S(=O)(=O)Nc2nccs2)cc1	7.38%
C/C(=N\NC(=S)NCc1ccccc1)c1ccc(Cl)cc1	12.3%
CN(CCOc1ccccc1)C(=O)c1cc(-c2ccco2)nc2ccccc12	18.2%
O=C(CCCCCn1c(=S)[nH]c2cc3c(cc2c1=O)OCO3)N1CCN(c2ccc(F)cc2)CC1	53.5% (active)
CC(C)c1ccc(NC(=O)[C@@H](NC(=O)N2CC(=O)Nc3ccccc32)C(C)C)cc1	46.3%
O=C(N[C@@H](Cc1ccccc1)C(=O)OCc1ccccc1)c1nc[nH]c1C(=O)NC1CCNCC1	20.5%

Compound	inhibition
Cc1ccc(-c2nnn(CC(=O)N(Cc3ccco3)C(C(=O)NC(C)(C)C)c3ccncc3)n2)o1 (stereo unspecified)	-5.12%
CSc1nsc(NC(=O)Nc2ccccc2)n1	-31.4%
O=C(OC1CCOC1=O)c1ccc(-c2nc3ccccc3s2)s1 (stereo unspecified)	-9.1%
CCOc1cc(-c2cc(-c3ccc(NC(C)=O)cc3)nc(N)c2C#N)ccc1O	62.3% (active)
Cn1c(=O)n(Cc2ccco2)c(=N)c2c3c(sc21)CCCC3	15.6%
CCN(CC)c1ccc(/C=N/Nc2nc(C)cc(C)n2)c(O)c1	72.9% (active)
Cc1ccc(S(=O)(=O)N2CCCCC2)cc1NC(=O)CCNC(=O)c1ccccc1	-6.37%
COc1cccc(-c2sc3ccc(OC)cc3c2-c2ccc(OCCN3CCCCC3)cc2)c1	96.8% (active)
Cc1ccc2sc(N(CCN(C)C)C(=O)/C=C/c3cccs3)nc2c1C	52.3% (active)
COC(=O)CSc1nc2ccccc2c(=O)n1Cc1ccccc1	1.48%
COC(=O)c1ccc(C)c(NC(=O)Cn2c(C)csc2=O)c1	26.8%
CC(C)CCSc1ncnc2c1oc1nc3c(cc12)COC(C)(C)C3	-3.42%
CC1CCN(C(=O)c2ccc(S(=O)(=O)Cc3cc(F)ccc3F)c([N+](=O)[O-])c2)CC1	68.4% (active)
Cc1ccc(-c2nc(C)sc2CC(=O)OCC(=O)Nc2c(F)cccc2F)cc1	7.55%
O=C(CN1CCC(NC(=O)C2CC2)CC1)Nc1ccccc1[N+](=O)[O-]	15.4%
COc1ccc(N(C)C(=O)CCS(=O)(=O)c2cccc3nsnc23)cc1	-8.48%
O=C(O)CN1C(=O)CC(Cc2ccccc2)C1=O (stereo unspecified)	3.44%
COc1ccc(C)cc1NC(=O)CSc1nnc2ccc(-c3ccccn3)nn12	15.8%
COc1cc(NC(=O)c2[nH]cnc2C(N)=O)cc(C(=O)Nc2cccc(C(F)(F)F)c2)c1	97.2% (active)
CCOC(=O)c1ccc(NC(=O)CCn2c(=O)oc3ccccc32)cc1	8.91%
COc1ccc(CNC(=O)[C@H](Cc2c[nH]c3ccccc23)NC(C)=O)cc1OC	10.9%

Compound	inhibition
C=C(C)COc1ccc(-c2n[nH]c(C)c2-c2ccccc2OC)c(O)c1	53.6% (active)
COc1ccc2sc(N(CCCN(C)C)C(=O)c3ccc(S(=O)(=O)N(C)C4CCCCC4)cc3)nc2c1	19.3%
O=C(Cc1cccc2ccccc12)NNC(=O)Nc1ccc(Cl)cc1	-10%
CN(C)c1ccnc2sc3c(=O)n(Cc4ccccc4)cnc3c12	59.1% (active)
COc1ccccc1N(C)C(=O)c1cc(S(=O)(=O)N2CCc3ccccc32)cn1C	14.1%
CC(C)(C)OC(=O)C[C@@H]1C/C=C\C[C@@H](CC(=O)N[C@H](CO)Cc2ccccc2)C(=O)NC[C@@H](c2ccccc2)OC1=O	13.2%
Oc1[nH]c2ccc(Br)cc2c1N=Nc1nn[nH]n1	13.6%
CCOC(=O)c1ccc2c(c1)nc(C)n2CC	-24.3%
Cc1cc(C)cc(NC(=S)NCc2ccc(F)cc2)c1	-4.57%
COc1ccccc1N1CCN(/N=C/c2ccc(O)cc2O)CC1	16.1%
C/C=C/C=C/C(=O)O	19.9%
COc1cccc(OCCOc2cccc(/C=N/n3cnnc3)c2)c1	-7.51%
C=CCSc1nnc(NC(=O)c2ccc(NC(C)=O)cc2)s1	-18.8%
COc1cc2c(cc1OC)CN(C(=O)c1cc(=O)c3ccccc3o1)CC2	49.8%
Cc1nc(-c2ccc(Cl)cc2)sc1C1(C)CC(c2ccc(Br)cc2)=NO1 (stereo unspecified)	4.57%
COc1cc(NS(=O)(=O)c2ccc(NC(=S)NC(=O)c3ccccc3)cc2)nc(OC)n1	13.4%
Cc1ccc(NC(=S)NC(=O)c2ccc(-c3ccccc3)cc2)cc1	12.8%
CN(C)S(=O)(=O)c1ccc(C(=O)NCCN=C2NS(=O)(=O)c3ccccc32)cc1	7.98%
S=C1SCN(CCN2CCOCC2)CN1Cc1ccccc1	19%
